The record followed here is PubChem BioAssay AID540256 (National Center for Advancing Translational Sciences (NCATS), 2011).

Each structure is given as a SMILES string. Out of some 300,000 compounds screened, about 3,700 (1.2%) were called active. A call without a number means that no potency is given here. About 20% were inconclusive and are not listed. The sample holds actives, similar compounds and a random draw of the others, so the mix is not that of the screen. Calls follow the shape of the full dose curve; tested in HEK293 cells.
Potency is read from the fitted curve at half-maximal effect.

This test in a line: qHTS for Inhibitors of binding or entry into cells for Lassa Virus. Also: nearly all actives have a fitted effect of over 50% in size. The note with it: Lassa virus pseudotype entry inhibition, cell reporter; series mostly up to 37.9 µM. (In general: qHTS replaces the single test concentration by a dilution series.)
`CCCC1CCC(=NNC(=S)NCCc2ccccc2)CC1` (stereo not given): the Potency was 10 µM (active). In the case of `CNC(=O)COC(=O)c1cc(-c2ccc(OC)cc2)nc2ccccc12`, the Potency entry is “inactive”.

In the case of `COc1ccc2c(c1)c(=Cc1ccc(N(C)C)cc1)c1cc(-c3ccccc3)[n+](C)n12`, the Potency is 8.91 µM (active).

For the compound `CCN(C(=O)COC(=O)c1ccccc1O)c1cccc2ccccc12`, the Potency result is “inactive”. The same measure for `N#C/C(=C/c1ccc(N2CCCCC2)o1)C(=O)NCCc1c[nH]c2ccccc12`: 7.08 µM (active). For the compound `CC(=O)OCC(=O)C1(O)CCC2C3CC(C)C4=CC(=O)CCC4(C)C3C(O)CC21C` (stereo not given), the Potency entry was “inactive”. As for `CC/C(=C(/c1ccccc1)c1ccc(OCC[N+](C)(C)C)cc1)c1ccccc1`, the Potency entry was “inactive”. On to `O=c1[nH]c(CN2CCOCC2)nc2cc(Cl)ccc12`, for which the Potency result is “inactive”. Take `CN(C)CCCNC(=S)NCc1ccc(Cl)cc1`: the Potency result was “inactive”.

Regarding `COc1ccccc1-c1c(C)nn2c(C)c(C(C)=O)cnc12`, the Potency result is “inactive”. To `CN(N)c1nc(N2CCCC2)nc(N2CCCC2)n1` belongs “inactive”; to `CC(C)(C)c1ccc(C(=O)NCC(c2ccco2)S(=O)(=O)c2ccc(F)cc2)cc1` (stereo not given), 12.6 µM (active); to `O=C(COc1ccccc1[N+](=O)[O-])N/N=C/c1ccc[nH]1`, “inactive”. On to `O=C(CCCN1C(=O)/C(=C\c2ccccc2)SC1=S)Nc1ccccc1O`, for which the Potency entry is “inactive”. As to `Cc1cc(C2=NNC(=Nc3ccc(S(=O)(=O)N4CCOCC4)cc3)SC2)c(C)n1CC1CCCO1` (stereo not given), the Potency result is “inactive”. The same measure for `Cc1cccc(N(C(=O)Cc2cccs2)C(C(=O)NCc2ccco2)c2ccncc2)c1` (stereo not given): “inactive”.

As for `CC(=O)c1cc(C#N)c(N2CCCCC2)nc1C`, the Potency result was “inactive”.

As for `Cc1csc(=O)n1CC(=O)Nc1ccc(S(C)(=O)=O)cc1`, the Potency result is “inactive”. Turning to `Cc1ccc(NC2CCCN(C(=O)CCc3cn[nH]c3)C2)cc1C` (stereo not given), the Potency entry was “inactive”.

For `CCn1c(SCC(=O)Nc2ccc(Br)cc2)nc2sc3c(c2c1=O)CCN(C)C3`, the Potency result was “inactive”. On to `COc1ccc(/C=C2/CCCc3ccccc3C2=O)cc1`, for which the Potency result was “inactive”. Take `CC(C)CC1(C)NC(=O)N(CC(=O)Nc2ccc3c(c2)OCCO3)C1=O` (stereo not given): the Potency entry was “inactive”. With `O=C(O)c1ccc(N/N=C/c2cn(-c3ccccc3)nc2-c2cccs2)cc1`, the Potency was 5.01 µM (active).

As to `CC(=O)c1ccc(S(=O)(=O)N2CCN(c3nc4c(C)c(C)ccc4cc3C#N)CC2)cc1`, the Potency was 18.3 µM (active). `COc1ccc(OCC(=O)NNC(=O)C2CCC2)cc1`: the Potency entry was “inactive”. Take `COc1ccc(Cn2c(C(=O)O)c(CNCCc3cccs3)c3ccc(OC)cc32)cc1`: the Potency entry was “inactive”. On to `NC(CSC1(c2ccccc2)c2ccccc2-c2ccccc21)C(=O)O` (stereo not given), for which the Potency entry was “inactive”. `CCCCOc1ccc(N(CC(=O)NCC2CCCO2)C(=O)CCC(=O)Nc2cc(C)ccn2)cc1` (stereo not given): the Potency was 23.1 µM (active). Take `CCOc1cc(N2CCOCC2)c(OCC)cc1NC(=O)COc1cccc2cccnc12`: the Potency was 6.31 µM (active). As for `CSCCC1NC(=O)N(CC(=O)Nc2cccc(S(=O)(=O)N3CCCCCC3)c2)C1=O` (stereo not given), the Potency result is “inactive”. `COc1ccc(NS(=O)(=O)c2ccc(C)c(C(=O)NCC(c3cccs3)N3CCOCC3)c2)cc1` (stereo not given): the Potency entry was “inactive”. On to `COc1ccccc1N1CCN(c2nc(C)cc(=O)[nH]2)CC1`, for which the Potency result is “inactive”. `O=C(c1ccc(F)c(S(=O)(=O)N2CCOCC2)c1)N(CCc1ccccc1)Cc1ccccc1`: the Potency result is “inactive”. As for `N#C/C(=C\c1ccc(O)c(O)c1)C(=O)NCc1ccccc1`, the Potency result is “inactive”. On to `COc1ccccc1C(=O)Nc1ccccc1C(=O)Nc1ccccc1`, for which the Potency result was “inactive”.

As for `Cc1cc2occ(CC(=O)NNC(=O)c3ccccc3F)c2cc1C`, the Potency entry is “inactive”.

On to `Cc1ccc(CNC(=O)c2c(-c3ccccc3)noc2C)cc1`, for which the Potency result is “inactive”. Turning to `O=C(Nc1ccc2nccnc2c1)c1ccco1`, the Potency result was “inactive”. Regarding `O=C(Nc1ccc(Cl)c(Cl)c1)c1ccccc1NC(=O)C1CC=CCC1C(=O)O` (stereo not given), the Potency entry was “inactive”. As to `Cc1ccccc1NC(=S)N(CCCN1CCOCC1)Cc1cccs1`, the Potency result is “inactive”. For the compound `Cc1[nH]c2ccccc2c1C(=O)C(C)Sc1nnc(C2CC2)o1` (stereo not given), the Potency result was “inactive”. `O=C(NN=CC=Cc1ccccc1)C(O)C(O)C(=O)NN=CC=Cc1ccccc1` (stereo not given): the Potency result is “inactive”.

Take `COCCN(CCOC)C(=S)Nc1ccccc1Cl`: the Potency entry is “inactive”. Regarding `Cc1cc(C)c2nc(N3CCCC3)c(C#N)cc2c1`, the Potency entry is “inactive”. For the compound `O=C(NC(Nc1nc2ccc([N+](=O)[O-])cc2s1)(C(F)(F)F)C(F)(F)F)c1ccccc1`, the Potency is 0.92 µM (active). For `OC(COc1ccc2ccccc2c1)Cn1cncn1` (stereo not given), the Potency entry was “inactive”.

As for `COc1ccc(NC(=O)Nc2ccc3nsnc3c2)cc1`, the Potency result was “inactive”. Consider `O=C(/C=C/c1ccccc1)c1ccccc1O`, for which the Potency result was “inactive”. To `O=C(NCC(c1ccco1)S(=O)(=O)c1cccs1)c1ccc(F)cc1` (stereo not given) belongs “inactive”; to `CCN1CCC2(CC1)N=C(c1ccc(F)cc1)C(=S)N2C(=O)c1ccc(C)cc1`, 8.91 µM (active).

On to `CN(CC(=O)Nc1cccc(F)c1)C(=O)C1CC(=O)N(CCc2ccccc2)C1` (stereo not given), for which the Potency result is “inactive”. As to `Cc1cccc(Cn2c(SCCO)nc3c2c(=O)n(C)c(=O)n3C)c1`, the Potency entry was “inactive”.

As for `CCC(=O)Nc1ccc2nc(SCC(=O)N3CCc4ccccc43)sc2c1`, the Potency result is “inactive”.

For `Cc1ccc(S(=O)(=O)N/N=C(\c2ccccc2)C2CC2)cc1`, the Potency result is “inactive”. Regarding `O=C(Nc1ccccc1C(=O)O)c1cc(S(=O)(=O)N2CCCCC2)cs1`, the Potency entry was “inactive”.

Take `O=C(Nc1ccccc1C(=O)Nc1ccncc1)c1ccc([N+](=O)[O-])cc1`: the Potency entry is “inactive”.

As to `CCc1ccc(/C=N/NC(=O)c2ccc(OC3CCCC3)cc2)s1`, the Potency is 2 µM (active).

Take `CCOC(=O)c1c(-c2cccc(C)c2)csc1NC(=O)c1c(-c2ccccc2)noc1C`: the Potency was 0.562 µM (active). `CC(=O)Nc1ccn(Cc2c(F)cccc2Cl)n1`: the Potency entry is “inactive”. Consider `COc1ccc(Cc2nnc(N/N=C/c3ccccc3O)[nH]c2=O)cc1OC`, for which the Potency is 3.98 µM (active). The same measure for `O=C(N/N=C/c1ccc(OC(=O)c2ccccc2Cl)cc1)c1ccc(O)cc1`: “inactive”; for `O=C(NCCc1ccccc1)c1c[nH]c2ccc(F)cc2c1=O`: “inactive”. For `CC(=O)Nc1ccc(C(=O)/C=C/c2ccc[nH]2)cc1`, the Potency entry was “inactive”.

For `Cc1ccc(-n2c(/C=C/c3cccc(C(F)(F)F)c3)nc3ccccc3c2=O)cc1`, the Potency entry is “inactive”. As for `O=C(NCC(c1ccco1)N1CCc2ccccc21)c1cccc(F)c1` (stereo not given), the Potency result is “inactive”.
